Pf growth 48h – inhibits P. falciparum growth in the first generation, 48 h; P. falciparum luciferase growth in erythrocytes, 48 h; Potency, µM (doses to about 28.7 µM), usual class: inhibitors; 310,000 compounds, 5.9% hits
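Firefly luciferase activity from engineered P. falciparum reports growth; inhibitors lower the luminescent signal. Cultures contained 2% hematocrit erythrocytes at 0.1% final parasitemia.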
Sm TGR inh – blocks Schistosoma mansoni thioredoxin glutathione reductase; 360,000 compounds, 3% hits; AID 485364; Potency, µM (top dose mostly 114 µM), most hits filed as inhibitors; purified TGR, DTNB reduction, TNB absorbance 405 nm; further: nearly all actives have a fitted effect of over 60% in size
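TGR 20 nM + NADPH 100 uM (dispensed conc.), cpd preinc 15 min RT; start with NADPH (500 uM addition) then DTNB (15 mM addition). Kinetic TNB absorbance, 405 nm filter. Four-parameter Hill fit across titration.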
HCMV inh – inhibitors of human cytomegalovirus | HFF cells, HCMV-luciferase reporter, 72 h; stronger effect = lower value | activity change, negative = inhibition, % at 57.5 µM | 410,000 compounds, 4.5% hits | AID 1259415; in the data active means activity change below about -60%; inconclusive means no clear call, values can overlap the other calls; inactive means above about -39%
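Two compound doses tested in HFFs infected with HCMV-luciferase, MOI 1 PFU/cell, 72 h at 37C. Lysate luminescence read with OneGlo; data normalized against buffer-only and 10uM Salinomycin inhibitor controls.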
Giardia FBPA inh – blocks Giardia fructose-bisphosphate aldolase activity; A8B2U2; purified Giardia FBPA; Potency, µM (doses to about 59.6 µM), actives largely listed as inhibitors; 290,000 compounds, 0.71% hits; AID 2451; further: nearly all actives have a fitted effect of over 55% in size
Target sequence (A8B2U2 whole entry, looked up): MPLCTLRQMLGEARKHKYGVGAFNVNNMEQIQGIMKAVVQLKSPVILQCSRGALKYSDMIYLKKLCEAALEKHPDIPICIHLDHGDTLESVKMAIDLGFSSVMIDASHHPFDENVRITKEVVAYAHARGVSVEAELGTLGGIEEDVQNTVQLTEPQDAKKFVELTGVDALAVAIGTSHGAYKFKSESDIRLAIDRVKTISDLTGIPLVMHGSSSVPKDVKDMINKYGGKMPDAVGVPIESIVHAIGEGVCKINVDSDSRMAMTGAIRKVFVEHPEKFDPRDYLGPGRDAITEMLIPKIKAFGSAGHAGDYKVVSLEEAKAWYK
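40 nM FBPA preincubated 10 min at RT with compound (up to 57.5 uM final), then substrate plus GAPDH/TPI/NAD/arsenate coupling and diaphorase/resazurin added. Fluorescence read after 20 min at RT, 525/598 nm.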
Pf growth 96h – inhibits malaria parasite growth, 96 h; P. falciparum luciferase reporter growth, 96 h; Potency, µM (doses to about 28.7 µM), hits mostly inhibitors; 320,000 compounds, 6.9% hits
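Delayed-death screen, second-generation endpoint: infected erythrocytes, 2% hematocrit, 0.05% parasitemia final; 96 hours at 37 C, 5% CO2; luciferase detection reagent; luminescence decrease equals reduced growth.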
Hits are given with their value; – = inactive; ? = inconclusive; · = not tested or not shown; [ ] = remark or other dose. Hits are enriched below; roughly 14% of the tested compounds scored in any of these assays. Unless noted, the call rests on the fitted dose curve; in most records, active means well fitted curve in the direction sought with a large enough effect; inconclusive means small, poorly fitted or top-dose-only effect, or another doubt; inactive means no such curve, though single readings can be large; an effect the other way counts as inactive or inconclusive.

SMILES | Pf growth 48h | Sm TGR inh | HCMV inh | Giardia FBPA inh | Pf growth 96h
Cc1cc2oc(=O)cc(CSc3nc(N)cc(N)n3)c2cc1C(C)C | · | – | – | – | ?
Cc1ccc(C(=O)c2oc3ccccc3c2NC(=O)c2cc(-c3ccccc3O)n[nH]2)cc1 | 1.5µM | – | -63 | – | 0.59µM
CC(=O)N1c2c(cc(Br)cc2S(=O)(=O)N2CCN(c3cccc(Cl)c3)CC2)CC1C (centres undefined) | · | – | – | · | ·
C#CCNC(=O)C1=C[C@@H](c2ccccc2)C[C@@H](OCCCCO)O1 | · | · | – | · | ·
Cc1ccc(NC(=O)N2CCCCCC2)cc1C | – | – | – | · | –
COc1cccc(CNC(=O)Cn2c(C)c3cnn(-c4ccccc4)c(=O)c3c2C)c1 | · | – | – | · | ·
O=C(NCCCN1CCOCC1)C(=O)NCC1OCCN1S(=O)(=O)c1ccc(Cl)cc1 (centres undefined) | · | · | – | · | ·
O=C(NCCc1ccc(O)c(O)c1)C1COc2ccccc2O1 (centres undefined) | ? | 4.5µM | ? | – | –
N#CCc1c(C#N)c(N)nc(Nc2ccccc2)c1C#N | – | 20µM | – | – | –
Cc1nc2ccc(NC(=O)[C@H](C)N3C(=O)C4CC=CCC4C3=O)cc2s1 (some centres undefined) | · | · | – | · | ·
Cc1ccc(/C=C(\C#N)C(=O)Nc2c(C)cccc2C)s1 | · | – | – | – | 7.38µM
CCC(CC)C(=O)NN(C(=O)c1ccncc1)C1CC(=O)N(c2ccccc2)C1=O (centres undefined) | – | – | – | – | –
COc1ccc2c(c1)c(CC(=O)Nc1cccc(F)c1C)c(C)n2C(=O)c1ccc(Cl)cc1 | · | – | – | · | ·
Cc1ccc(OCC(=O)Nc2ccccc2C(=O)N2CCCC2)cc1 | – | – | – | · | –
COC(=O)C1C=CC(OC2OC(COC(C)=O)C(OC(C)=O)C(OC(C)=O)C2OC(C)=O)n2c(=O)n(-c3ccccc3)c(=O)n21 (centres undefined) | · | · | -97.7 | · | ·
Cc1ccc(C(=O)N2CCN(c3ccc(NC(=O)COc4ccccc4C)cc3)CC2)cc1 | 8.28µM | – | ? | – | ?
NS(=O)(=O)c1ccc(N=Nc2c(=O)[nH]n3c(=O)c4c([nH]c23)CCCC4)cc1 | ? | – | – | – | 2.3µM
COc1ccc(S(=O)(=O)N2CCC3(CC2)OCCN3S(=O)(=O)c2c(C)cc(C)cc2C)cc1 | 1µM | – | ? | · | 0.83µM
COc1cc(C2C(C(C)=O)=C(C)Nc3ncnn32)ccc1O (centres undefined) | – | – | – | – | –
CCC(C)Sc1ccc([C@H]2N[C@@](Cc3ccccc3)(C(=O)OC)[C@H]3C(=O)N(C)C(=O)[C@@H]23)cc1 (some centres undefined) | 1µM | – | – | · | ?
CN(CC(=O)NCc1ccccc1Cl)CC(=O)Nc1ccccc1Br | ? | – | – | · | –
CCC1(C)Cc2c(sc3nc(SC)nc(NCCN(C)C)c23)CO1 (centres undefined) | ? | – | -108.0 | – | 3.7µM
O=C1CCCN1c1ccc(S(=O)(=O)NCCOc2ccccc2)cc1 | – | – | – | – | ?
COc1cc2c(cc1/C=C/[N+](=O)[O-])OCO2 | ? | – | -107.5 | – | –
O=C1c2ccccc2-n2c1nc1ccccc1c2=O | 0.33µM | – | – | ? | 0.0037µM
SMILES | Pf growth 48h | Sm TGR inh | HCMV inh | Giardia FBPA inh | Pf growth 96h
Cc1ccc2nc(-c3ccco3)c(Cc3ccccc3C(F)(F)F)n2c1 | · | · | – | · | ·
CCN1CCCC1CNC(=O)C(=O)NCCc1ccc(OC)c(OC)c1 (centres undefined) | – | – | – | – | –
CCC1(CC)C(C#N)C(=O)NC(=O)C1C#N (centres undefined) | · | · | – | · | ·
CCOc1ccc(CCNC(=O)Cn2nc(CC)n3c(cc4sccc43)c2=O)cc1 | · | – | – | · | ·
COc1ccc2sc(-c3ccc(SC)cc3)c(/C=C/c3ccc(OC)c(OC)c3)c2c1 | · | · | – | · | ·
Oc1ccccc1C=NC1=NN(c2cccc(C(F)(F)F)c2)CC1 | – | – | – | – | 2.1µM
Cc1cc(-c2ccc(S(=O)(=O)Nc3ccc(Cl)cc3)cc2)on1 | · | – | – | · | ·
CCc1c(C)nc2ncnn2c1N1CCC(C(=O)Nc2ccc(C)cc2)CC1 | ? | – | -86.0 | – | 11.7µM
CN1CCN(c2ncc3nc(-c4ccccc4)c(=O)n(Cc4cccs4)c3n2)CC1 | · | · | · | – | ·
Cc1ccc(S(=O)(=O)NCCCCCCNS(=O)(=O)c2ccc(C)cc2)cc1 | · | · | – | · | ·
Cc1occc1C(=O)N1CCCC(Nc2ccc(F)cc2)C1 (centres undefined) | – | – | – | – | –
CCOc1ccccc1CN1C(=O)c2ccccc2C1C(=O)NC(C)CC (centres undefined) | – | – | – | – | 8.3µM
Cc1ccc(C)c(S(=O)(=O)ON2C(=O)c3ccccc3C2=O)c1 | – | 0.891µM | – | – | ?
Cc1cc(C)cc(NC(=O)C2CCCN(c3nnc(C)c4c(C)n(-c5ccccc5)nc34)C2)c1 (centres undefined) | · | – | – | · | ·
COc1ccc(N2CCN(C(CNS(=O)(=O)c3ccccc3)c3ccccc3)CC2)cc1 (centres undefined) | – | – | – | – | –
COCCNC(=O)c1nc2c(nnn2Cc2cc(C)ccc2C)c(=O)[nH]1 | – | – | – | – | 9.3µM
O=C(OCc1ccccc1)N1Cc2ccnnc2CC1c1ccccc1Br (centres undefined) | · | · | – | · | ·
CCOc1ccc(OCc2ccc(C(=O)N/N=C(\C)c3ccccn3)cc2)cc1 | 0.37µM | – | -85 | – | 0.37µM
O=C(COc1ccc(Cl)cc1)NCCc1csc(-c2ccc(F)cc2)n1 | · | – | – | · | ·
CC(c1nc2ccccc2[nH]1)N(C(=O)C1=NNC(=O)CC1)c1ccccc1 (centres undefined) | · | · | – | · | ·
CC(C)N1C(=O)c2ccccc2C1C(=O)NCCc1ccccc1 (centres undefined) | – | – | – | – | 8.3µM
O=C1NCCNC1(c1c[nH]c2ccccc12)C(F)(F)F (centres undefined) | · | – | – | – | 1µM
Cc1ccc2cc(C3CC(c4ccco4)=NN3S(=O)(=O)c3ccccc3)c(Cl)nc2c1 (centres undefined) | – | – | -80 | – | –
CN1CCC(N(C)S(=O)(=O)c2ccc(NC(=O)COc3ccc(F)cc3)cc2)CC1 | ? | – | – | · | ?
Cc1ccccc1C(=O)Nc1ccccc1N1CCN(C(=O)c2ccccc2)CC1 | 12µM | – | -73 | – | –
CCOC(=O)C1=C(COC(=O)Cc2ccccc2)NC(=O)NC1C (centres undefined) | – | – | – | · | –
